Data published in the supplement of paper PMC6555819.

Legend:
Experiment in all cases: PBM binding z-score (relative to random genomic background probes); higher = stronger binding; sequences stand for … in GC…GCGATTGACAGCGTAGAATGAAGG
[1] = test system: FXR:RXRa (NR concentration 270 nM, RXRa partner concentration 90 nM)
Procedure, shortened: (§1)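 Custom Agilent 4×180K protein-binding microarrays carried double-stranded probes. Their 34-nt variable regions held direct-repeat seeds, single-nucleotide variants, half-site ablations and random human genomic background sequences. Arrays were incubated 1 h with ligand-free nuclear receptor dimers in PBS pH 7.4, 2% milk, 0.02% Triton X-100, 1 mM DTT, 0.2 mg/mL BSA and 0.4 mg/ml salmon testes DNA. Antibodies against each partner (one per run) detected binding, and scanned fluorescence was regression-normalized. Binding z-scores use random background probes as reference.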

[2] = test system: LXRa:RXRa (NR concentration 270 nM, RXRa partner concentration 90 nM)
Procedure, shortened: as §1

[3] = test system: LXRa homodimer (NR concentration 270 nM)
Procedure, shortened: as §1

[4] = test system: LXRb:RXRa (NR concentration 270 nM, RXRa partner concentration 90 nM)
Procedure, shortened: as §1

[5] = test system: LXRb homodimer (NR concentration 270 nM)
Procedure, shortened: as §1

[6] = test system: PPARg:RXRa (NR concentration 180 nM, RXRa partner concentration 90 nM)
Procedure, shortened: as §1

[7] = test system: PPARg:RXRa 270nM:90nM, anti-RXR (NR concentration 270 nM, RXRa partner concentration 90 nM)
Procedure, shortened: as §1

[8] = test system: PPARg:RXRa 30nM:10nM, anti-RXR (NR concentration 30 nM, RXRa partner concentration 10 nM)
Procedure, shortened: as §1

[9] = test system: PPARg:RXRa 90nM:30nM, anti-RXR (NR concentration 90 nM, RXRa partner concentration 30 nM)
Procedure, shortened: as §1

[10] = test system: PPARg:RXRa DBDmut IVT, anti-RXR (DBD mutation: RXRa K156A/R161A, NR concentration 270 nM, RXRa partner concentration 90 nM)
Procedure, shortened: as §1

[11] = test system: PPARg:RXRa IVT, anti-PPARg (NR concentration 270 nM, RXRa partner concentration 90 nM)
Procedure, shortened: as §1

[12] = test system: PPARg DBDmut:RXRa IVT, anti-PPARg (DBD mutation: PPARg1 K132A/R137A, NR concentration 270 nM, RXRa partner concentration 90 nM)
Procedure, shortened: as §1

[13] = test system: PPARg DBDmut IVT, anti-PPARg (DBD mutation: PPARg1 K132A/R137A, NR concentration 270 nM)
Procedure, shortened: as §1

[14] = test system: PPARg homodimer (NR concentration 180 nM)
Procedure, shortened: as §1

[15] = test system: PXR:RXRa (NR concentration 270 nM, RXRa partner concentration 90 nM)
Procedure, shortened: as §1

[16] = test system: PXR homodimer (NR concentration 270 nM)
Procedure, shortened: as §1

[17] = test system: RARa:RXR (NR concentration 270 nM, RXRa partner concentration 90 nM)
Procedure, shortened: as §1

[18] = test system: RARa homodimer (NR concentration 270 nM)
Procedure, shortened: as §1

[19] = test system: RARb:RXRa (NR concentration 270 nM, RXRa partner concentration 90 nM)
Procedure, shortened: as §1

Row | Sequence | PBM binding z-score [1] | PBM binding z-score [2] | PBM binding z-score [3] | PBM binding z-score [4] | PBM binding z-score [5] | PBM binding z-score [6] | PBM binding z-score [7] | PBM binding z-score [8] | PBM binding z-score [9] | PBM binding z-score [10] | PBM binding z-score [11] | PBM binding z-score [12] | PBM binding z-score [13] | PBM binding z-score [14] | PBM binding z-score [15] | PBM binding z-score [16] | PBM binding z-score [17] | PBM binding z-score [18] | PBM binding z-score [19]
1 | AATTCAGGGTCACTAGGCCAGAGTAGGTACGAAT | 6.96 | 6.2 | 1.95 | 4.99 | 1.68 | 9.15 | 7.59 | 4.55 | 6.76 | 4.91 | 6.4 | 5.15 | 2.77 | 4.18 | 4.19 | 0.429 | 5.62 | 1.32 | 4.89
2 | TAGCCTAGGTCATAGGCCAGTATACCACGCGAAC | 4.26 | 3.46 | 0.285 | 2.09 | -0.0669 | 4.51 | 4.54 | 2.36 | 4.03 | 1.31 | 3.09 | 0.284 | -0.111 | 1.91 | 1.47 | -0.481 | 2.66 | -0.0614 | 3.66
3 | CCTACTGGGCCAAAGGTCATTGACTCCAATGCTC | 5.27 | 5.54 | 4.65 | 5.25 | 0.543 | 12.1 | 10.3 | 10.7 | 11.4 | 5.27 | 7.13 | 0.277 | 0.152 | 2.5 | 5.52 | 1.32 | 6.16 | 0.485 | 4.53
4 | CAAACTAGGTCAAAGGTCAAAATCGAGCCAACCA | 8.54 | 7.06 | 4.95 | 7.22 | 3.3 | 13.4 | 11.8 | 13.7 | 14.5 | 8.4 | 9.49 | 5.76 | 3.58 | 5.14 | 6.99 | 1.48 | 8.9 | 2.19 | 5.94
5 | AGTCAAAGTTCAGTAGGTAACGTAAGATTCAGCT | 2.64 | 3.04 | 1.6 | 1.67 | 0.481 | 5.39 | 5.2 | 2.18 | 4.2 | 2.06 | 4.51 | 0.804 | 1.29 | 1.65 | 2.51 | 1.37 | 1.49 | 0.822 | 4.13
6 | GCTAGTTGGTCAGTAAATGGTCACACACCGGTCG | 0.041 | -0.126 | -0.00637 | -0.244 | -0.204 | 0.366 | -0.00235 | -0.52 | -0.282 | 0.302 | 0.493 | 0.157 | 0.192 | 0.621 | -0.0876 | -0.353 | 0.368 | 0.255 | 1.2
7 | CCTTACAGGTCACGAGGTTATAGCACGACGAGCG | 7.41 | 5.59 | 2.37 | 4.42 | 0.788 | 7.55 | 6.56 | 3.71 | 5.37 | 5.46 | 6.09 | 1.32 | 1.39 | 3.54 | 4.58 | 0.719 | 5.38 | 1.27 | 5.31
8 | GATTACGGGTCAAAGGTTATAGCATGAATAGAAT | 7.94 | 6.17 | 1.25 | 6.01 | 0.564 | 11.8 | 9.6 | 10.5 | 11.3 | 5.21 | 6.61 | 1.49 | 3.11 | 2.97 | 6.03 | 0.645 | 8.43 | 1.34 | 4.69
9 | ATATGTAGGTTCCATCCGGGTCATTCAGGCTATG | 1.31 | 1.3 | 0.192 | 1.88 | 0.514 | 2.33 | 2.26 | 0.557 | 1.74 | 4.13 | 4.29 | 1.99 | 1.93 | 2.32 | 3.14 | 2.22 | 2.86 | 0.215 | 1.43
10 | GGTACGAGGGCAAAGTTGATAGCATCTGTCGACG | 1.46 | 1.03 | -0.421 | 0.954 | -0.42 | 5.89 | 6.23 | 4.16 | 6.02 | 2.41 | 3.4 | 0.0227 | -1.04 | 1.2 | 0.895 | 0.0381 | 1.42 | -0.085 | 2.33
11 | AGAATGAGGTTACCAGAGATCAGGGAAACGCTTG | 2.17 | 6.18 | -0.181 | 3.62 | -0.177 | 2.77 | 2.74 | 0.897 | 1.85 | 3.82 | 3.51 | 1.02 | -0.0941 | 0.651 | 1.95 | -0.0597 | 2.47 | 0.341 | 2.15
12 | CGTCCAAGGTCCATGCTAGGTCAGTGAAAGCATT | 0.162 | 3.49 | 0.25 | 0.906 | -0.855 | -0.453 | -0.317 | -0.678 | -0.366 | 0.0985 | 0.351 | -0.956 | -1 | 0.21 | 0.422 | -0.0884 | 1.35 | -0.265 | 1.7
13 | CCTTACGGGTCTCTCCAGGTTATAGCATCGGAGT | 0.0576 | 2.63 | 0.136 | 0.0193 | -0.526 | -0.0815 | -0.225 | -0.385 | -0.47 | 0.165 | 0.161 | -0.412 | -0.96 | 0.354 | 0.294 | -0.138 | 0.923 | 0.0233 | 0.15
14 | CATACTAGGTCAAAGGTCAAAGTCGAGCCAACCA | 8.57 | 7.39 | 7.06 | 7.48 | 3.69 | 13.2 | 10.9 | 12.6 | 12.5 | 7.72 | 8.62 | 2.89 | 3.65 | 3.93 | 6.81 | 1.91 | 8.63 | 1.65 | 5.97
15 | ATCGAAAGGTGGACGAGGTGAGTATACACCGTTT | 0.217 | -0.178 | -0.304 | -0.111 | -0.212 | 0.872 | 0.439 | 0.356 | 0.402 | -0.328 | 0.716 | 0.496 | 0.266 | 0.223 | 0.219 | 0.0997 | 0.702 | 0.444 | 0.89
